USP30 block: inhibitors of human USP30 deubiquitinase; Ubiquitin carboxyl-terminal hydrolase 30 (Homo sapiens), Q70CQ3; purified USP30, Ub-rhodamine cleavage fluorescence; inhibition, % at 25 µM; AID 1645860, 2021; actives 5.3% (n = 47,000)
Target sequence (Q70CQ3 whole entry, looked up): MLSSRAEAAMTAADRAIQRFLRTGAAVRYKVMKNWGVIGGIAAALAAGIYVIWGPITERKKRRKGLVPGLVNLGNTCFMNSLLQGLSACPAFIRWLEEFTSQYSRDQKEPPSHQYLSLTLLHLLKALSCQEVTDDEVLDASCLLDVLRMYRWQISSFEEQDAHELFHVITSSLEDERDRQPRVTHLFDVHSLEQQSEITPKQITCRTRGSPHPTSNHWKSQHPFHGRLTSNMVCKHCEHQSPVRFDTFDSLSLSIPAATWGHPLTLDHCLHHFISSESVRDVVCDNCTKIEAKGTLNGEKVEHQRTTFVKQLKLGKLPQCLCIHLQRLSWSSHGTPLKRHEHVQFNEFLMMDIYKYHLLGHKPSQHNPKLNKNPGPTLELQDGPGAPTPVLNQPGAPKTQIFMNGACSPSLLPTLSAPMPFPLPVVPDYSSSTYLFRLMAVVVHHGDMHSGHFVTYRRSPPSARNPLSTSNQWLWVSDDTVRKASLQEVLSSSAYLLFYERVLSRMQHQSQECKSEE
USP17 block: inhibitors of human USP17 deubiquitinase | Ubiquitin carboxyl-terminal hydrolase 17-like protein 5 (Homo sapiens), A8MUK1 | inhibition, % at 50 µM | purified USP17, Ub-rhodamine cleavage fluorescence, 3 h | AID 1645855, 2021 | actives 6.5% (n = 47,000)
Active calls of the source: *; . = no result given. Sampled rows, rich in hits. Any-hit rate of the full collection: about 9.6%. No stated cut-off is given here; in the data, active means inhibition above about 30%; inactive means the rest.

SMILES	USP30 block	USP17 block
Fc1ccc(OCc2nc(-c3cccc(-c4ccn[nH]4)c3)no2)cc1	39*	80*
CCCCNC(=O)c1cc2c(=O)n3ccccc3nc2n1CCCOC	3	2
Cc1ccc(CC(=O)N2C[C@H]3NC(=O)c4ccccc4C(=O)[C@@]3(C)C2)cc1	20	18
CCOC(=O)C1CCN(Cc2nc3ccc([N+](=O)[O-])cc3c(=O)n2-c2cc(OC)cc(OC)c2)CC1	-10	18
Cc1ccc2[nH]c(C3CCCN(C(=O)CCCn4ccnc4)C3)c(-c3ccncc3)c2c1 (stereo not drawn)	-11	-20
COc1ccc(NS(=O)(=O)c2cc(NC(=O)/C=C/c3ccco3)ccc2N2CCCC2)cc1	55*	75*
O=S(=O)(c1ccc(-c2noc(COc3ccccc3)n2)cc1)N1CCOCC1	-8	14
CN1CCc2cc(C(CNC(=O)Cc3ccc(Cl)cc3)N3CCCC3)ccc21 (stereo not drawn)	-12	-17
CC(C)N1CCOC2(CCN(Cc3cnn(C)c3)CC2)c2ccccc21	-104	-64
O=C(Cc1nc(-c2cccnc2)n[nH]1)Nc1ccc(F)c(F)c1	-20	-10
CN1CC(=O)N(CC(=O)N2CCN(c3cccc(Cl)c3)CC2)c2ccccc2C1=O	11	3
O=c1c(Nc2cccc(F)c2)nc2ccncc2n1Cc1ccccc1	24	67*
Cc1cccc(NC(=O)[C@@H]2CCCN2C2=NS(=O)(=O)c3ccccc32)c1C	32*	35*
Cc1ccc(C2C3=C(CC(c4ccc(Cl)cc4)CC3=O)Nc3ccccc3N2C(=O)c2ccccc2)cc1 (stereo not drawn)	36*	28
O=C(Nc1oc2ccccc2c(=O)c1-c1ccc2c(c1)OCO2)C1CCCCC1	26	83*
c1ccc(COc2ccc3[nH]c4c(c3c2)CCCCCC4)cc1	-26	42*
Cc1ccccc1N1C(=O)CN(S(C)(=O)=O)CC1(C)C(=O)NC1CCCC1 (stereo not drawn)	17	7
O=C(CCC1=NS(=O)(=O)c2ccc(C(F)(F)F)cc2N1)NCc1ccccc1	-13	12
CC1CCN(c2nc3[nH]c(=O)n(C(C)C)c(=O)c3s2)CC1	-37	-17
Nc1c(C(=O)NCC2CCCO2)nnn1-c1ccccc1Cl (stereo not drawn)	28	17
Cc1ccc(C2=NC3(CCN(C(=O)c4ccc5cc[nH]c5c4)CC3)ON2)cc1	-142	-7
O=C(Cn1c(=O)n(CCCC(=O)NC2CCN(Cc3ccccc3)CC2)c(=O)c2ccccc21)NCCC1=CCCCC1	0	4
COc1ccc(C(=O)Nc2cc(-c3nc4cccnc4s3)ccc2C)c(OC)c1	-29	-24
NS(=O)(=O)c1ccc(CCNC(=O)c2ccc(S(=O)(=O)Nc3ccccc3F)cc2)cc1	0	-1
COc1ccccc1NS(=O)(=O)c1ccc2oc(SCC(=O)N3CCc4ccccc4C3)nc2c1	25	22
SMILES	USP30 block	USP17 block
O=C(COc1ccc2ccc(=O)oc2c1)c1ccc2c(c1)OCCO2	-179	43*
CCc1nnc(Nc2cccc(C3CCCNC3)n2)s1 (stereo not drawn)	13	-1
CCN(CC)c1ncnc2c1sc1nc(-c3ccccc3)c3c(c12)CCC3	-45	-36
Cn1c(=O)c2c(nc(CN3CCN(c4ccccc4)CC3)n2CCN2CCOCC2)n(C)c1=O	-3	-5
Cc1ccc(CNC(=O)c2cccc(-c3cnc(N4CCCC4)nc3)c2)cc1	15	0
CCOc1ccccc1CN1CCN(C/C=C/c2ccccc2)CC1	-8	-3
Cc1ccc(CNC(=O)c2nc(-c3ccc4c(c3)OCC(=O)N4C)no2)cc1	41*	19
CC(=O)Nc1c(-c2ccc(F)cc2)c(C)nn1-c1ccc(C(=O)NCc2ccccn2)cc1	2	4
Cc1cc(NC(=O)c2ccc(C(=O)Nc3cc(C)on3)s2)no1	-20	20
COc1ccc(C(=O)Nc2ccc(C(=O)OCc3cc(=O)n4ccsc4n3)cc2)cc1	.	38*
COc1ccc(C(=O)CSc2nc3ccccc3n2C)c(F)c1	-32	-12
COc1ccc(-c2nnn(CC(=O)N(c3ccc(C4CCCCC4)cc3)C(C(=O)NC(C)(C)C)c3ccc(F)cc3)n2)cc1OC (stereo not drawn)	-4	-14
O=C(COc1ccc(-n2cnnn2)cc1)Nc1ccc(F)c(Cl)c1	28	42*
O=C(COc1ccccc1)N1CCc2[nH]nc(-c3ccc(Cl)cc3)c2C1	-24	-10
Cn1c(SCC(=O)c2ccc3c(c2)OCCCO3)nnc1-c1ccc2ccccc2c1	49*	27
O=C(NCCN1CCOCC1)c1cc(-c2ccc(Br)cc2)nc2ccccc12	4	0
O=C(c1cc2c(s1)-c1ccccc1S(=O)(=O)C2)N1CCN(c2ccccc2F)CC1	26	11
Cc1ccnc(NC(=O)c2cc(-c3cccnc3)n(-c3ccccc3)n2)c1	0	-10
O=C(Nc1ncc2c(n1)-c1ccccc1CC2)C1CC1	8	56*
N#Cc1ccc(S(=O)(=O)Nc2ccccc2Oc2ccccc2)cc1	18	12
COc1cccc(OCC(=O)Nc2ccc3c(c2)CCC(=O)N3Cc2ccccc2)c1	11	20
O=C(C1CCC1)N1CCC2(CC1)OC(C(=O)N1CCCC1)Cn1ccnc12 (stereo not drawn)	-37	-49
C=C(CCC=C(C)C)[C@H]1CC[C@]2(C)[C@@H]1CC[C@@H]1[C@@]3(C)CC[C@H](O)C(C)(C)[C@@H]3CC[C@]12C	2	11
COc1ccc(NC(=O)c2ccc(C)cc2)cc1	31*	45*
COCCCNC(=O)c1ccc(-c2ccc(N3CCCCC3)nc2)cc1	17	11
SMILES	USP30 block	USP17 block
C=C1NC(=O)[C@@H](CC)NC(=O)CNC(=O)[C@H](Cc2c[nH]c3cccc(OC)c23)NC(=O)[C@H](Cc2c[nH]c3ccccc23)NC(=O)c2csc(n2)[C@@H](C)NC(=O)CN(C)C1=O	8	32*
Cc1nnc(NC(=O)c2cn(-c3ccc(Br)cc3)nn2)s1	34*	19
COc1ccc(NC(=O)c2oc(=O)c3ccccc3c2-c2ccccc2)cc1	3	0
Cc1cccn2c(=O)cc(CNc3cccc(C#N)c3)nc12	-66	.
O=C(CS(=O)(=O)c1[nH]c(-c2ccc(F)cc2)nc1-c1ccccc1)Nc1ccc(F)cc1	-17	0
Cc1cc(C(=O)NC2(O)C(=O)c3ccccc3C2=O)n(C)n1	36*	94*
CCCCCCCc1cc(O)cc(O)c1	20	5
CSc1ccc(Nc2c(C(C)=O)nnn2-c2ccc(Cl)cc2)cc1	-12	4
Cc1cccc(CNC(=O)c2cc(OCc3ccccc3)nc3ccccc23)c1	11	-17
COc1ccc(NC(=O)CCc2c(C)c3c(C)nn(-c4ccccc4)c3n(C)c2=O)c(OC)c1	30*	-3
C=CCCC(=O)O[C@H]1CC(C)=C2C(=O)C=C(C)[C@@H]2[C@H]2OC(=O)[C@@H](C)[C@@H]21	19	8
COc1ccc(C(=O)Nc2ccccc2C(=O)NCc2ccccc2)cc1	92*	16
CC(C)c1nc2sc3c(SCC(=O)N(c4ccccc4)c4ccccc4)ncnc3c2c2c1COC(C)(C)C2	32*	14
Cc1ccc(-c2nc(-c3ccccc3)c(S(=O)(=O)CC(=O)Nc3ccc(F)c(Cl)c3)[nH]2)cc1	44*	24

High-throughput results from PubChem.
